An excerpt weighted towards active compounds, which were near 7.7% of everything screened.
FMDV inh: antivirals against foot and mouth disease virus; FMDV antiviral cell-based qHTS; Potency, µM (highest dose often 57.9 µM), for inactives: at the top dose activity change, negative = inhibition, hits mostly inhibitors; 410,000 tested, 1.2% active; AID 1159524; calls by dose curve; tested in HEK293T cells; further: read-out not given here; potency means the concentration at half of the fitted maximal effect; nearly all actives have a fitted effect of over 45% in size
RE007 growth inh: less growth of the S. pombe RE007 Vpr strain. S. pombe RE007 Vpr strain, BacTiter-Glo ATP luminescence, 24 h. Potency, µM (titrated, usually from 92.2 µM), for the others: at the highest dose activity change, negative = less growth, actives largely listed as inhibitors. 360,000 tested, 0.21% active; active means well fitted falling curve with a large enough effect; inconclusive means small, poorly fitted or top-dose-only effect; inactive means no such curve, though single readings can be large or run the other way; further: potency means the concentration at half of the fitted maximal effect; nearly all actives have a fitted effect of over 50% in size
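Fission yeast strain RE007, carrying one chromosomally integrated HIV-1 vpr copy, was seeded at OD 0.01 in PMG+AL medium with 23 nL pinned compound. After 24 h at 30 °C and 99% humidity, viability was read by BacTiter-Glo luminescence.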
Sm TGR block: S. mansoni TGR enzyme inhibition; Potency, µM (titrated, usually from 114 µM), for the others: at the top dose activity change, negative = inhibition, most hits filed as inhibitors; Q962Y6; 360,000 tested, 3% active; purified TGR, DTNB reduction, TNB absorbance 405 nm; further: potency means the concentration at half of the fitted maximal effect; nearly all actives have a fitted effect of over 60% in size
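TGR 20 nM + NADPH 100 uM (dispensed conc.), cpd preinc 15 min RT; start with NADPH (500 uM addition) then DTNB (15 mM addition). Kinetic TNB absorbance, 405 nm filter. Four-parameter Hill fit across titration.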
Giardia FBPA inh: inhibitors of Giardia lamblia fructose-1,6-bisphosphate aldolase. A8B2U2. purified Giardia FBPA. Potency, µM (series often up to 59.6 µM), without a hit: at the highest dose activity, negative = inhibition, actives largely listed as inhibitors. 290,000 tested, 0.71% active; further: potency means the concentration at half of the fitted maximal effect; nearly all actives have a fitted effect of over 55% in size
Target sequence (A8B2U2 whole entry, looked up): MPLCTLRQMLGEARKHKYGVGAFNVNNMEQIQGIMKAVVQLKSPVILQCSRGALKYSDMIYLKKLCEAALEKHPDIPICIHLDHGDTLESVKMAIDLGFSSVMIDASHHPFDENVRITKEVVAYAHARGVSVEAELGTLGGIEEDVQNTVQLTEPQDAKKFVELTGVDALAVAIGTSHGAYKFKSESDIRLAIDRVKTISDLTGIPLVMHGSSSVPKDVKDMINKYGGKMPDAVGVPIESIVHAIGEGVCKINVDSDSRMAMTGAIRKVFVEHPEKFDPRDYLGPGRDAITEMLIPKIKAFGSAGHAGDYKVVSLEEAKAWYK
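40 nM FBPA preincubated 10 min at RT with compound (up to 57.5 uM final), then substrate plus GAPDH/TPI/NAD/arsenate coupling and diaphorase/resazurin added. Fluorescence read after 20 min at RT, 525/598 nm.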
HCMV inh: human cytomegalovirus inhibition; activity change, negative = inhibition, % at 57.5 µM; HFF cells, HCMV-luciferase reporter, 72 h; hits give low values; 410,000 tested, 4.5% active; AID 1259415; in the data active means activity change below about -60%; inconclusive means no clear call, values can overlap the other calls; inactive means above about -39%
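Two-dose cell screen: HFF monolayers treated with compounds and infected with luciferase-expressing HCMV at 1 PFU/cell, 72 h at 37C, then lysed for luciferase measurement.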
Tb PYK inh: inhibitors of Trypanosoma brucei pyruvate kinase; TbPYK enzyme, Kinase-Glo Plus ATP luminescence, 45 min; Potency, µM (titrated, usually from 76.8 µM), for the others: at the top dose activity, negative = inhibition, actives largely listed as inhibitors; 410,000 tested, 0.12% active; further: potency means the concentration at half of the fitted maximal effect; nearly all actives have a fitted effect of over 50% in size
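T. brucei PYK with substrate was exposed to pin-transferred compounds across a concentration series, then started with 130 uM ADP (final). After 45 min at room temperature, Kinase-Glo Plus luminescence was read, normalized and curve-fitted.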
Active calls of the source: *; ? = inconclusive; · = no result given; [ ] = dose if it differs, or a comment. Unless noted, the call rests on the fitted dose curve; in most records, active means well fitted curve in the direction sought with a large enough effect; inconclusive means small, poorly fitted or top-dose-only effect, or another doubt; inactive means no such curve, though single readings can be large; an effect the other way counts as inactive or inconclusive. On the % scale 0 is the no-effect control and ±100 the full control effect.

SMILES	FMDV inh	RE007 growth inh	Sm TGR block	Giardia FBPA inh	HCMV inh	Tb PYK inh
COC(=O)c1ccc(-n2c(/C=C/c3cc(OC)c(OC)c(OC)c3)nc3cc(Cl)ccc3c2=O)cc1	-26%	·	6%	·	-7	-9%
CC(=O)c1ccc(NC(=O)CC2Nc3cc(C)c(C)cc3NC2=O)cc1 (stereo not given)	-14%	·	8%	·	-15	-7%
Cc1ccnc(Nc2nc(-c3c(C)nc4sccn34)cs2)c1	?	-1%[3.69 µM]	15%	?	-76*	·
Cc1ccccc1C(=O)N1[C@@H](C(C)C)COc2cc(Br)ccc2S1(=O)=O	40µM*	0%	·	·	-10	4%
C=C(C)c1cccc(C(C)(C)NC(=O)N2CCN(CC)CC2)c1	-6%	12%	1%	0%	36	0%
Cc1ccc(NC(=O)CSc2ccc(Br)cc2)cc1S(=O)(=O)N1CCOCC1	?	-11%	1%	·	-33	-2%
Cc1ccc(CNC(=O)[C@H](C)[C@H]2C[C@]2(C)[C@H](NC(=O)OCc2ccccc2)c2ccccc2)o1	-10%	7%	32µM*	2%	·	-7%
Cc1ccc(-c2nnc(Nc3ccccc3)c3ccccc23)cc1S(=O)(=O)N1CCOCC1	?	·	-4%	·	-1	-3%
CCC(=O)Nc1ccc(Cl)c(-c2nc3ccccc3[nH]2)c1	-22%	·	-9%	·	-16	-4%
CN1CCN(c2ccccc2NC(=O)c2ccc(Br)o2)CC1	-14%	9%	-1%	6%	-22	0%
COc1ccc2c(c1)CC(C(=O)Nc1ccc(Br)c(C)c1)CO2 (stereo not given)	-24%	·	-4%	·	-16	0%
CCn1c(CN2CCCCC2)nc2cc(NC(=O)c3cc(OC)c(OC)c(OC)c3)ccc21	?	·	3%	·	-2	1%
Cc1ccc(S(=O)(=O)c2nc(Cc3ccccc3)oc2N2CCOCC2)cc1	5%	-2%	0.79µM*	·	15	5%
N=c1sccn1CC(=O)Nc1ccc(S(=O)(=O)N2CCOCC2)cc1	-2%	5%	8%	-1%	-63*	0%
CCOC(=O)c1c(C)c(-c2ccccc2)n(CC(=O)NCCc2ccc(C)cc2)c1C	-8%	·	-1%	·	-1	0%
COC(=O)[C@@H]1Cc2c([nH]c3ccccc23)C(C)(C)N1C(=O)CCl	?	-10%	32µM*	0%	-99*	-8%
CCS(=O)(=O)Nc1c(C(=O)O)[nH]c2ccccc12	43%	8%	?	12%	-108*	0%
COc1cc(-c2cc(C)c3c(OC)ccc(OC)c3n2)cc2c1OCCN(C(=O)CCn1ccc(C)n1)C2	-13%	·	·	·	·	·
O=C(Nc1cccc(N2CCC(NCc3cnn(-c4cccc(F)c4)c3)CC2)c1)c1ccncc1	-30%	·	·	·	·	·
Fc1ccccc1CNC(=S)Nc1cccc(C(F)(F)F)c1	-5%	20%	-22%	0%	-79*	-5%
O=C(CNc1ccc(F)cc1)N/N=C/c1c(O)ccc2ccccc12	10%	-10%	?	12%	-97*	1%
Cc1cc(NS(=O)(=O)c2ccc(NC(=S)NC(=O)c3cccc(S(=O)(=O)N(C)C)c3)cc2)no1	5%	-10%	35µM*	-8%	-21	-8%
CC(=O)c1ccc(S(=O)(=O)N2CCN(C(=O)c3ccc(COc4ccccc4)o3)CC2)cc1	?	0%	-5%	·	-61*	-1%
CC(CCN1C(Nc2ccccc2)=NC[C@@H]1Cc1ccccc1)c1ccccc1 (stereo not given in full)	-7%	-9%	2%	19%	-61*	0%
COc1cc(Cl)c(NS(=O)(=O)c2ccc(-c3cnc(C4CC4)o3)cc2)c(OC)c1	?	·	-1%	·	-76*	3%
SMILES	FMDV inh	RE007 growth inh	Sm TGR block	Giardia FBPA inh	HCMV inh	Tb PYK inh
c1ccc(-c2cn(-c3ccccc3)c3[n+]2CCS3)cc1	?	5%	-18%	7%	?	0%
COc1cc2cc(-c3ccc(OC)c(OC)c3C)nc(N)c2cc1OC	-10%	-9%	·	·	-92*	0%
Cc1ccc(SC(CC(=O)c2ccc(C)cc2)C(=O)O)cc1 (stereo not given)	-26%	-9%	13µM*	4%	7	-18%
Cc1ccc(Sc2ncccc2C(=O)O)c(C)c1	-10%	·	-9%	4%	-16	1%
COc1ccc(-c2csc(NC(=O)C3=COCCO3)n2)c(OC)c1	26%	?	-8%	·	18	6%
CCOC(=O)c1c2c3c(c(Cl)ccc3[nH]c1=O)C(=O)c1ccccc1-2	-20%	-9%	3%	-11%	-97*	-1%
C=C(CC[C@@H](C)[C@H]1CCC2[C@]1(C)CC[C@]13C[C@@]14CCC(OC(=O)/C=C/c1ccc(O)c(OC)c1)C(C)(C)[C@@H]4CC[C@@]23C)C(C)C (stereo not given in full)	·	·	·	·	·	-8%
COc1ccc(N2CN=C3SCC(=O)N3C2)cc1	16%	12%	-32%	-21%	29	0%
O=C(Cc1ccccc1)N/N=C/c1ccccn1	·	-1%	·	·	-84*	7%
O=C(CC1Nc2cccc3cccc(c23)NC1=O)Nc1ccccc1 (stereo not given)	-13%	2%	-11%	?	23	-7%
CCC1=C2CC[C@H]3C(=O)N(C)C(=O)[C@H]3[C@H]2[C@@]2(C)C(=NCc3ccccc3)OC(=O)N2C1=O	·	·	·	2%	·	·
Cc1cc(OCc2nc(N)nc(N)c2-c2ccc(Cl)c(Cl)c2)ccc1[N+](=O)[O-]	25µM*	5%	·	·	-100*	-1%
COc1ccc(CN(C)C(=O)c2ccc(OCC(=O)Nc3cccc(C(F)(F)F)c3)c(OC)c2)c(OC)c1	?	3%	-2%	·	-83*	-2%
COC(=O)C(/C=C/C(C)Cc1cc(Br)cc(OCc2ccccc2)c1OC)OCc1ccccc1 (stereo not given)	·	·	·	-2%[12.9 µM]	·	·
Cc1ccccc1NC1=C/C(=N\S(=O)(=O)c2cccs2)c2ccccc2C1=O	10µM*	?	?	?	-106*	-13%
C[C@@H](O)C(N)C(=O)O (stereo not given in full)	·	·	·	0%	·	·
Cc1ccn2c(=O)cc(COc3ccc(NC(=O)COc4ccccc4)cc3)nc2c1	-10%	·	7%	·	-3	-3%
CCNc1ncc2nc(-c3ccc(F)cc3)c(=O)n(-c3ccccc3)c2n1	?	·	·	5%	·	·
Cc1c(C(=O)NCC2(N3CCOCC3)CCCCC2)cnn1-c1nccc(-c2ccccc2F)n1	-16%	·	·	·	·	·
CC1CCN(c2nc3ccccc3nc2SCC(=O)Nc2ccccc2C(C)C)CC1	?	·	0%	·	8	2%
Cc1sc2ncnc(Sc3nnnn3-c3ccccc3)c2c1C	·	-7%	?	2%	-71*	-1%
COc1ccccc1C(=O)Nc1ccc(Oc2nnc(-c3ccc(C)cc3)c3ccccc23)cc1	-22%	-12%	-3%	10%	-70*	-5%

From PubChem BioAssay
